Reference: the supplement of paper PMC3334620
Over roughly 33,000 sequences, “E-score (-0.5 to 0.5)” has its median near -0.035; the highest 2% begin near 0.34. For the sample, the highest values were picked, then their nearest neighbours and some sequences at random.

The sequences below were run against T1, Mot3 (UniProt P54785) (assay: PBM E-score (8-mer binding enrichment) (E-score (-0.5 to 0.5)); higher = stronger / more preferred TF binding). Conditions: protein concentration: 200 nM; construct: GST-full length.
T1 sequence: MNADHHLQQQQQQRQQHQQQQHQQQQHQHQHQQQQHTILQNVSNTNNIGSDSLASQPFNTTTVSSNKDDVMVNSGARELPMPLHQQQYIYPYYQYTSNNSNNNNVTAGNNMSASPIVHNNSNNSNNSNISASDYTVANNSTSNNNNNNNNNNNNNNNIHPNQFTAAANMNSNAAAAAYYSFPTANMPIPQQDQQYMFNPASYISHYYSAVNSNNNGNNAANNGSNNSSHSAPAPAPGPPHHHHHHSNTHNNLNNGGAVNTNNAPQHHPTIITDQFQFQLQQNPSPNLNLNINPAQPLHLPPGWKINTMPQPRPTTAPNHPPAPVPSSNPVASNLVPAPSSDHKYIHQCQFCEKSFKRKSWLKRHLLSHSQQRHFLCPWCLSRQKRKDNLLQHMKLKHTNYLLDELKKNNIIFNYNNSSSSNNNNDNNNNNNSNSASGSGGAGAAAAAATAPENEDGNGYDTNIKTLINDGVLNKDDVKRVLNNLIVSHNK
Experimental: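 Universal 'all 10-mer' protein binding microarrays (Agilent AMADID 015681) probed with GST-tagged S. cerevisiae TFs (full-length or DBD) made by in vitro transcription/translation (PURExpress), about 100-200 nM. Bound TF was detected with fluorescent anti-GST. Each ungapped 8-mer (which stands for itself and its reverse complement) is scored by the PBM enrichment score (E-score), a modified Wilcoxon-Mann-Whitney statistic from -0.5 to +0.5, computed with the Universal PBM Analysis Suite. Scale: above 0.35 generally sequence-specific binding.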

Point of comparison: GGTTCCAA, “PBM E-score” value -0.208. Against it:
- ACCAACCG — higher, -0.16
- AGAAGGAA — higher, 0.382
- GCAAGGAA — higher, 0.211
- GGAAGGAA — higher, 0.384
- TGAAGGAA — higher, 0.434
- AGAAGGAC — higher, -0.198
- GGAAGGAC — higher, -0.122
- AGAAGGAG — higher, -0.107
- CGAAGGAA — higher, 0.39
- AGAAGGAT — higher, 0.0925
- CGAAGGAG — lower, -0.225
- CGAAGGAC — higher, -0.03
- TGGAGGAA — higher, 0.0436
- CTTGGATA — higher, -0.039
- GACTCCTA — higher, -0.00028
- CAACAACA — higher, 0.315
- TCGGTCCA — higher, -0.0654
- CGATACTC — lower, -0.259
- GCATTTGA — higher, 0.0576
- GCCAAAGA — higher, -0.0826
- TCTAGACA — higher, 0.167
- GCTAGGCA — higher, 0.446
- CCTAGGCG — higher, -0.157
- GCTAGGCC — lower, -0.374
- CCTAGGCC — higher, -0.0992
- TCTAGGAA — higher, 0.315
- ACTAGGCG — higher, 0.168
- GCTAGGTA — higher, -0.0278
- CCTAGGCA — higher, 0.459
- ACTAGGCA — higher, 0.425
- ACTAGGCC — higher, -0.141
- TCTAGGCA — higher, 0.458
- GTCGCACA — higher, -0.125
- AGGCGTTG — higher, 0.185
- GACTGTGA — higher, -0.0263
- GTGATAGA — higher, -0.0161
- GCTCCCCC — lower, -0.288
- GTACATAA — higher, 0.306
- TTACATAA — higher, 0.408
- TAACATAA — higher, 0.341
- CAACATAA — higher, 0.289
- CTACATAA — higher, 0.228
- GAACATAA — higher, 0.0111
- CAGGCTCA — higher, 0.392
- TAGGCTCA — higher, 0.109
- AAGGCTCG — higher, 0.235
- AAGGCTCA — higher, 0.336
- CAGGCTCG — higher, 0.342
- CAGGCTCC — higher, 0.28
- CATTTGGG — higher, -0.173
- CTTAGCCC — higher, -0.079
- GAAAGGAC — higher, -0.118
- AACTTCGC — higher, -0.0198
- ACGCTCCC — higher, -0.0438
- TAGGAAAA — higher, 0.384
- CAGAAAAC — higher, 0.152
- AAGGAAAG — higher, 0.441
- AAGGAAAT — higher, 0.426
- CAGGAAAC — higher, 0.445
- ATGGAAAG — higher, 0.0416
- TAGGGAAA — higher, -0.0198
- CGGGAAAC — higher, -0.0422
- GAGGAAAA — higher, 0.0527
- AGGGAAAT — higher, -0.0244
- ATGGAAAT — higher, 0.0932
- AGGGAAAG — higher, -0.0829
- TACCAATA — lower, -0.253
- CACGGTCA — higher, 0.212
- ATCAGCTG — higher, -0.0375
- TCAAGTCA — higher, 0.0447
- CGACTTGC — lower, -0.263
- GATGAAGA — higher, -0.135
- ACCGAGGA — higher, -0.111
- ATCGGGGA — higher, 0.0758
- AGATAGTC — higher, -0.0427
- AGCAGTAG — lower, -0.226
- TCAACGGA — higher, -0.113
- AAGGGAAA — higher, 0.0842
- AAGGAAAA — higher, 0.417
- ACGGAAAC — higher, -0.122
- CAGGAAAA — higher, 0.427
- CAGAAAAG — higher, -0.0566
- GAGGAAAC — higher, -0.027
- AAGGAAAC — higher, 0.423
- CCGGAAAG — lower, -0.215
- CAGAAAAA — higher, 0.0512
- CGGAAAAA — higher, 0.0869
- CAGGAAAG — higher, 0.432
- ATGGAAAA — higher, -0.0018
- TATCTTAA — higher, 0.153
- TAAAGCTA — higher, 0.19
- CAGACCGG — higher, -0.14
- ACTCGAAT — higher, 0.00379
- CTCAGCAG — higher, -0.113
- CGTAATAA — higher, 0.288
- AGTAAAAA — higher, 0.16
- GGTAATAA — higher, 0.163
- TGTAAACA — higher, 0.387
- TGTAAAAA — higher, 0.379
- CGTAAAAA — higher, 0.258
- TGTAATAA — higher, 0.375
- AGTAAACA — higher, 0.251
- GGTAAACA — higher, 0.323
- GGAGAAAA — higher, -0.133
- ACCTGTCA — higher, -0.0178
- AAGGCTAT — higher, -0.0295
- ACGGTGCG — higher, 0.0148
- ACGGTGCC — higher, 0.343
- ACGGTGCA — higher, 0.184
- CAGAGATG — higher, 0.0978
- TAGGGTCA — higher, -0.0851
- AAGGTCTG — higher, -0.0775
- AATCTACA — higher, 0.349
- AATCTACT — higher, -0.0291
- CATCTACA — higher, 0.262
- CGTTCCTC — higher, 0.167
- GCTTCCTA — higher, 0.106
- AGTTCCGG — lower, -0.359
- AGTTCCGA — higher, -0.142
- CATTCCTA — higher, -0.129
- AGTTCCTC — higher, 0.0435
- AGTTCCTG — higher, 0.403
- ACTTCCTA — higher, -0.09
- GGTTCCTA — higher, 0.454
- CGTTCCTA — higher, 0.455
- AGTTCCTA — higher, 0.433
- CCAATCCC — higher, -0.127
- AGAGGGCC — lower, -0.371
- GGGGTAGA — higher, -0.0141
- AGGTCTTC — higher, -0.0921
- CGCTAACG — higher, -0.0607
- GGACTACA — higher, 0.102
- ACCCCCTA — lower, -0.298
- AGGCGAAC — higher, -0.0626
- ACAGTTCT — higher, -0.132
- AAGAGGCA — higher, 0.391
- TAGAGGCA — higher, 0.389
- GAGAGGCA — higher, 0.239
- CCGAGGCA — higher, 0.308
- AAGAGGCT — lower, -0.222
- CAGAGGCA — higher, 0.299
- TCGAGGCA — higher, 0.346
- GCGAGGCA — higher, 0.148
- TAGAGGGA — higher, -0.0707
- AAGACCTG — higher, -0.079
- TGACTAAA — higher, 0.0227
- GGCTAATA — higher, -0.151
- ATCGAACA — higher, -0.0411
- GATTGTCC — higher, -0.0522
- AGGAAGCC — higher, -0.161
- ACTATGTA — higher, 0.36
- GCTATGTA — higher, 0.341
- CGTATGTA — higher, 0.309
- CCTATGTC — higher, 0.172
- AATATGTA — higher, 0.277
- AGTATGTA — higher, 0.289
- CCTATGTA — higher, 0.348
- ACTATGTG — higher, 0.0709
- GCTATGCA — higher, -0.154
- ACTATGTC — higher, 0.104
- GGTATGTA — higher, 0.343
- CATATGTA — higher, 0.318
- ACAACTAG — higher, -0.0235
- GTCCGGAA — higher, -0.0613
- TCCCCCCA — lower, -0.354
- AAAGTCGG — higher, -0.0308
- GAAGGGAA — lower, -0.213
- CGATGGCC — lower, -0.268
- AATAACAC — higher, 0.31
- AATAACAG — higher, 0.254
- AATAACAT — higher, 0.349
